Source: PMC6925144, “A prospective compound screening contest identified broader inhibitors for Sirtuin 1” (Scientific Reports, 2019)
In all, about 3,200 compounds were measured (“TSA(without NAD+) / Primary screening (TSA) / delta Tm (K)”: median about -0.07, highest 2% from about 0.37 on). Many of the other results were omitted from the sample, so the highest values are more common in it than they were.

Biological target: NAD-dependent deacetylase Sirtuin 1 (human, UniProt Q96EB6)
Test: primary screen, delta tm
Parameters: single well (n = 1)
Details: 10 µM
Protocol: A total of 3,192 compounds extracted from the proposed lists were first screened by thermal shift assay (TSA), which determined a melting temperature shift (ΔTm) of Sirtuin 1 upon the addition of a test compound at a concentration of 10 µM (n = 1) with primary hit criteria of ΔTm > 0.45 K or ΔTm < −1.5 K. Primary hits (48 compounds) were retested in the same assay at three concentrations (5, 10, 20 µM, n = 4) for hit confirmation and for dose-dependency check. Secondary hits (41 compounds) were checked their selectivity for Sirtuin 1 based on counterscreening on unrelated protein targets (bovine carbonic anhydrase (CA) and recombinant SH2 domain of hABL1 kinase (ABL1)) at three different concentrations (5, 10, 20 µM, n = 4), which yielded 38 hit compounds, hereafter referred to as TSA hits. The TSA screening above was conducted in the absence of NAD+.

Sequence of NAD-dependent deacetylase Sirtuin 1 (Q96EB6 2-747 limits assumed): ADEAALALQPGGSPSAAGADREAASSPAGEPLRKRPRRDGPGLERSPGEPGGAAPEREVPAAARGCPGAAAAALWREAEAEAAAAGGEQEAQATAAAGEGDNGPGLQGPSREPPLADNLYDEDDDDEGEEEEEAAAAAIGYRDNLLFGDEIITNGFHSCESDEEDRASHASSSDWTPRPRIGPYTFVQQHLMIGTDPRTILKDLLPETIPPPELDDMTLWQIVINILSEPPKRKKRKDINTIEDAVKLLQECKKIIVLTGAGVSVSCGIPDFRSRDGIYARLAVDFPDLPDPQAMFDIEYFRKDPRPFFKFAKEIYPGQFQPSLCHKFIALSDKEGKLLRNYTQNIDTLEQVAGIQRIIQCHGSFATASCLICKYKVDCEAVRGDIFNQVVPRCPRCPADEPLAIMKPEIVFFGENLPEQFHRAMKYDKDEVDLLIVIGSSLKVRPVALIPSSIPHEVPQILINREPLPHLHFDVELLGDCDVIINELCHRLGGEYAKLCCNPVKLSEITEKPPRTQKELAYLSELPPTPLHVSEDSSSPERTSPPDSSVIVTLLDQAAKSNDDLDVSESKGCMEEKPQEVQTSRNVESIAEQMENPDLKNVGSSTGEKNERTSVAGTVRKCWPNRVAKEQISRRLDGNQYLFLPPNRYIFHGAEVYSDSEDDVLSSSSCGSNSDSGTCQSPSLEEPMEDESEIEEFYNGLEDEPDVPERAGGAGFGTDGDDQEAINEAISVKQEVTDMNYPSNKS

| Compound | TSA(without NAD+) / Primary screening (TSA) / delta Tm (K) |
| --- | --- |
| Cc1ccc(N(C)S(=O)(=O)c2cccc(C(=O)Nc3ccc(C(N)=O)cc3)c2)cc1 | 0.46 |
| O=C(/C=C/c1ccc(F)cc1)NCCCn1ccc2ccccc21 | 0.08 |
| O=C1NC(=S)N/C1=C/c1ccc(-c2ccccc2F)o1 | 0.05 |
| CCCn1c(NC(=O)c2ccc3c(c2)CCC(=O)N3)nc2ccccc21 | 0.12 |
| O=C(CCc1c[nH]c2ccccc12)Nc1nnc(-c2ccccc2)o1 | 0.52 |
| NC(=O)C1CCN(c2nc(-c3cccnc3)nc3sc4c(c23)CCCC4)CC1 | 0.33 |
| NC(=O)c1cccc(NC(=O)c2cc3c(s2)-c2ccccc2CC3)c1 | 1.03 |
| NC(=O)c1ccc(COC(=O)c2cc3c(ccc4ccccc43)[nH]2)cc1 | 0.05 |
| COc1ccc(N2C(=O)/C(=C/NNC(=O)C34CC5CC(CC(C5)C3)C4)c3ccccc3C2=O)cc1 | 0.43 |
| Cc1ccc(N(C)S(=O)(=O)c2cccc(C(N)=O)c2)cc1 | -0.11 |
| Cc1cc(CSc2nc3ccccc3[nH]2)no1 | 0.07 |
| N#C/C(=C\c1[nH]c2ccccc2c1Cl)C(N)=O | -0.13 |
| O=C(Nc1cccc(S(=O)(=O)N2CCOCC2)c1)c1cn(-c2ccccc2)nc1-c1ccccc1 | -0.02 |
| Cc1nc2cc(NC(=O)C3Cc4ccccc4O3)ccc2o1 (stereo not shown) | 0.03 |
| O=C(Nc1cccc(S(=O)(=O)N2CCOCC2)c1)c1cn(-c2ccccc2)nc1-c1ccc(Cl)cc1 | 0.58 |
| CC(Nc1ccnc(CC#N)c1)C(=O)N1CCCCC1C (stereo not shown) | -0.28 |
| Cc1cc(S(=O)(=O)NCc2ccc(C(N)=O)cc2)sc1Cl | -0.11 |
| O=C1CCc2cc(NC(=O)c3cccnc3)ccc2N1 | -0.04 |
| O=C(Nc1cccc(Cn2[nH]c(=O)ccc2=O)c1)c1cccc(Oc2ccccc2)c1 | -0.13 |
| CCCCc1ccc(NC(=O)c2cccc(S(=O)(=O)N(C)c3cccc(Cl)c3)c2)cc1 | 0.58 |
| COc1ccc(Br)cc1/C=C1/COc2ccccc2C1=O | -0.03 |
| N#CC(C(=O)c1ccc(NS(=O)(=O)c2ccccc2)cc1)c1nc(-c2ccccn2)cs1 (stereo not shown) | 0.46 |

| Compound | TSA(without NAD+) / Primary screening (TSA) / delta Tm (K) |
| --- | --- |
| COc1ccc(Br)cc1/C=C1/Cc2ccccc2C1=O | -0.08 |
| COc1ccc(NC(=O)CC23CC4CC(C2)CC(CC(=O)Nc2ccc(OC)cc2)(C4)C3)cc1 | 0.15 |
| Cc1ccc(NC(=O)C(OC(=O)C23CC4CC(CC(O)(C4)C2)C3)c2ccccc2)c([N+](=O)[O-])c1 (stereo not shown) | 0.07 |
| COc1ccc(NC(=O)c2cccc(S(=O)(=O)N(C)c3ccc(OC)cc3)c2)cc1 | 0.03 |
| NC(=O)c1ccc(C(=O)OCC(=O)Nc2ccccc2-c2ccccc2)cc1 | -0.18 |
| Cc1ccc(N(C)S(=O)(=O)c2cccc(C(=O)Nc3ccccc3C(F)(F)F)c2)cc1 | -0.13 |
| Cc1ccc(N(C)S(=O)(=O)c2cccc(C(=O)Nc3ccc(Br)c(C)c3)c2)cc1 | 0.48 |
| Cc1nc(N2CCC(C(N)=O)CC2)c2c3c(sc2n1)CCC3 | 0.07 |
| NC(=O)c1ccc(OCC(=O)NC(=O)NCc2cccs2)cc1 | 0.03 |
| COC(=O)c1ccccc1NC(=O)Cc1c[nH]c2ccccc12 | -0.22 |
| COc1ccc(C(=O)C2=C(O)C(=O)N(CCCN3CCOCC3)C2c2ccccc2)cc1C (stereo not shown) | 0.06 |
| Cc1cccc(-n2ccnc2SCC(=O)Nc2ccc(S(=O)(=O)Nc3nccs3)cc2)c1C | 0.08 |
| CCC(NC(=O)c1ccc(C(N)=O)cc1)C(c1ccc(C)cc1)n1cncn1 (stereo not shown) | -0.21 |
| Cn1cc(C(=O)Nc2cccc(C3(C)NC(=O)NC3=O)c2)c2ccccc21 (stereo not shown) | -0.14 |
| O=C1NC(=S)N/C1=C\c1ccccc1OCc1ccc(C(=O)O)cc1 | 0.38 |
| CC(C)CC(=O)Nc1ccc(C(=O)COC(=O)CNC(=O)CC23CC4CC(CC(C4)C2)C3)cc1 | -0.04 |
| O=C1CCCN1c1cccc(NS(=O)(=O)c2cccc(F)c2)c1 | -0.02 |
| O=C(COC(=O)CNC(=O)C12CC3CC(CC(C3)C1)C2)Nc1ccccc1Cc1ccccc1 | 0.13 |
| Cc1ccc(C(=O)Nc2ccc(NC(=O)NCC3CCCO3)cc2)cn1 (stereo not shown) | 0.52 |
| COc1ccc(NC(=O)C2=COCCO2)cc1S(=O)(=O)N1CCOCC1 | -0.13 |
| COc1cccc(NC(=O)c2cccc(S(=O)(=O)N(C)c3ccc(C)cc3)c2)c1 | -0.02 |
| CCCCOC(=O)c1ccc(NC(=O)COC(=O)CNC(=O)C23CC4CC(CC(C4)C2)C3)cc1 | 0.48 |

| Compound | TSA(without NAD+) / Primary screening (TSA) / delta Tm (K) |
| --- | --- |
| COc1ccc(N(C)S(=O)(=O)c2cccc(C(=O)Nc3cccc4ccccc34)c2)cc1 | -0.13 |
| Cc1ccc(OCC(O)Cn2c(C(F)(F)F)ccc(C(N)=O)c2=O)cc1 (stereo not shown) | -0.13 |
| CN(C)c1ccnc(N2CCCC(N3CCNC3=O)C2)n1 (stereo not shown) | -0.18 |
| COc1ccc2[nH]cc(C3CCN(C(=O)c4coc(C)c4)CC3)c2c1 | -0.03 |
| Cc1ccc(N(C)S(=O)(=O)c2cccc(C(=O)NCCc3c[nH]c4ccccc34)c2)cc1 | 0.23 |
| O=C1/C(=C/c2ccc(Br)cc2F)Cc2c(O)cccc21 | -0.03 |
| Cn1c2ccccc2c2cc(S(=O)(=O)NCc3cccc(NC(=O)C4CC4)c3)ccc21 | -0.03 |
| COc1ccc(N(C)S(=O)(=O)c2cccc(C(=O)Nc3ccc(OC)c(OC)c3)c2)cc1 | -0.31 |
| Cc1ccc(N(C)S(=O)(=O)c2cccc(C(=O)NNC(=O)c3ccncc3)c2)cc1 | -0.08 |
| NC(=O)c1c(NC(=O)C2CCN(c3ncc(C(F)(F)F)cc3Cl)CC2)sc2c1CCC2 | 0.39 |
| O=C1/C(=C\c2ccc(Br)cc2)CC/C1=C/c1ccccc1OC(F)F | -0.08 |
| COc1ccccc1NS(=O)(=O)c1ccc(NC(=O)CNC(=O)C23CC4CC(CC(C4)C2)C3)cc1 | 0.03 |
| CN(c1ccccc1)S(=O)(=O)c1cccc(NC(=O)CCCc2c[nH]c3ccccc23)c1 | 0.52 |
| c1coc(CNc2ncnc3ccsc23)c1 | 0.05 |
| O=C(NC1(C(=O)N2CCN(C(=O)c3cnccn3)CC2)CCOC1)OCc1ccccc1 (stereo not shown) | -0.12 |
| CCN(CC)CCNC(=O)c1ccc(NC(=O)CC2CCCC2)cc1 | 0.07 |
| CCOc1ccc(C2C(C(=O)c3ccco3)=C(O)C(=O)N2CCCN2CCOCC2)cc1 (stereo not shown) | -0.13 |
| CCC(N)C(N)=O (stereo not shown) | -0.22 |
| COc1cc(C=C(C(=O)NCC2CCCO2)C(=O)NCC2CCCO2)ccc1OCC(=O)Nc1ccc(C)cc1 (stereo not shown) | -0.08 |
| O=C(Nc1cccc(S(=O)(=O)N2CCOCC2)c1)c1cccc(S(=O)(=O)N2CCc3ccccc32)c1 | 0.37 |
| O=c1cc(CSc2nnc(-c3ccccc3)o2)c2cc3c(cc2o1)CCC3 | -0.18 |
| c1ccc(-c2[nH]c3c(ccc4ccccc43)c2-c2ccccc2)cc1 | 0.52 |

| Compound | TSA(without NAD+) / Primary screening (TSA) / delta Tm (K) |
| --- | --- |
| O=C(CC12CC3CC(CC(C3)C1)C2)NCC(=O)Nc1ccc(Sc2nc3ccccc3[nH]2)cc1 | 0.18 |
| O=C(CCc1c[nH]c2ccccc12)Nc1cccc(S(=O)(=O)NCc2ccco2)c1 | -0.01 |
| NC(=O)c1ncn(-c2ccncc2)c1N | -0.02 |
| Cc1nc(COc2ccc(C(=O)Nc3ccc(S(=O)(=O)Nc4cccc(F)c4)cc3)cc2)cs1 | 0.09 |
| CCOc1ccc(CCNC(=O)COC(=O)CNC(=O)C23CC4CC(CC(C4)C2)C3)cc1OCC | 0.03 |
| Cc1nc2c(C(N)=O)ncn2c(C)c1CCC(=O)Nc1ccc(F)c(C(N)=O)c1 | 0.02 |
| O=C1CCCN1C(=O)Cn1cnc2cc(Cl)ccc2c1=O | -0.11 |
| CN(Cc1nc2ccccc2s1)C(=O)CSc1nnc(CC2CCS(=O)(=O)C2)o1 (stereo not shown) | -0.13 |
| N#Cc1cc(Br)ccc1NCC1(CCO)CCOC1 (stereo not shown) | -0.24 |
| COc1ccc(C(=O)C2=C(O)C(=O)N(CCCN3CCOCC3)C2c2ccco2)cc1Cl (stereo not shown) | 0.02 |
| Cc1ccc(NC(=O)CN2CCN(C(=O)c3ccc(-c4ccc(Cl)cc4)o3)CC2)cc1 | 0.08 |
| CCCOc1ccc(C(=O)C2=C(O)C(=O)N(CCCN3CCOCC3)C2c2ccccc2F)cc1 (stereo not shown) | -0.27 |
| NC(=O)C1CCN(c2ncnc3sc4c(c23)CCCCC4)CC1 | 0.36 |
| CCCOCC(=O)O | -0.13 |
| CCc1cc2c(N3CCCC3)nc(C)nc2s1 | -0.07 |
| CC(=O)N1Cc2ccccc2CC1C(=O)NC1CCOc2ccccc21 (stereo not shown) | -0.13 |
| O=C(Nc1ccc(OC(F)F)c(Cc2ccccc2)c1)C1=COCCO1 | -0.12 |
| COc1ccc(NC(=O)c2ccc(NC(=O)COC(=O)C34CC5CC(CC(Br)(C5)C3)C4)cc2)cc1 | 1.08 |
| CC1(C)C(=O)Nc2ccccc2N1C(=O)CNc1cccc2c1CCCC2 | -0.24 |
